# Measurements taken from PubChem BioAssay (NCATS).
# Inconclusive results are not listed. Where a call stands in place of a potency, no number is given. Unmarked numbers belong to inactive results. Active and inactive are the calls of the source. The call rests on the fitted dose curve; in most records, active means well fitted curve in the direction sought with a large enough effect; inconclusive means small, poorly fitted or top-dose-only effect, or another doubt; inactive means no such curve, though single readings can be large; an effect the other way counts as inactive or inconclusive.
# What was measured:
# [1] = P-glycoprotein substrates identified in KB-3-1 adenocarcinoma cell line, qHTS therapeutic library screen (AID 1346986); further: nearly all actives have a fitted effect of over 60% in size
# Outline: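 In 1536-well format, 500 cells/well received pinned compound titrations and were incubated 72 h, 5% CO2. Viability was read by CellTiter-Glo; cytotoxic if AC50 < 10 uM and efficacy >50%.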
# [2] = P-glycoprotein substrates identified in KB-8-5-11 adenocarcinoma cell line, qHTS therapeutic library screen (AID 1346987); further: nearly all actives have a fitted effect of over 65% in size; on activity change, negative = cytotoxicity: series mostly up to about 44 µM
# Outline: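 Compounds are pinned in dose-response onto KB-8-5-11 cells (500 cells/well, colchicine-free medium) and left 72 h at 37 degree C. CellTiter-Glo luminescence then yields AC50 values.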
structure (smiles),measurement,setting,value
C/C=C/C1=CC2=C(CO1)C(=O)[C@](C)(O)[C@H](OC(=O)c1c(O)cc(OC)c(O)c1C)C2,Potency,[1],inactive
same,Potency,[2],inactive
C[C@]12C=CC(=O)C=C1CC[C@@H]1[C@@H]2[C@@H](O)C[C@@]2(C)[C@H]1CC[C@]2(O)C(=O)COC(=O)CCC(=O)O,Potency,[1],inactive
same,Potency,[2],inactive
CCC(NC(=O)CC(NC(=O)C(CO)NC(=O)C(CC)NC(=O)c1ccc[nH]1)c1ccccc1)C(=O)O (configuration not stated),Potency,[1],inactive
same,Potency,[2],inactive
O=c1c2cccnc2n(-c2cccc([N+](=O)[O-])c2)c(=O)n1Cc1ccncc1,Potency,[1],inactive
same,Potency,[2],inactive
COc1ccc2c(c1)O[C@H](O[C@@H]1O[C@H](CO)[C@@H](O)[C@H](O)[C@H]1O)C(=O)N2,Potency,[1],inactive
same,Potency,[2],inactive
C=CC1(C)C=C2C(=O)CC3C(C)(C)CCCC3(C(=O)O)C2(O)CC1 (configuration not stated),Potency,[1],inactive
same,Potency,[2],inactive
N[C@H]1C[C@H]1c1ccc(-c2cccc(O)c2)cc1,Potency,[1],inactive
same,Potency,[2],inactive
O=C(c1ccc(C#Cc2cccc(F)c2)cn1)N1CC2CC2C1 (configuration not stated),Potency,[1],inactive
same,Potency,[2],inactive
Cc1cc(C)cc(NC(=O)Cc2ccc(OC(C)(C)C(=O)O)cc2)c1,Potency,[1],inactive
same,Potency,[2],inactive
CC(=O)c1c(C)cc(O)cc1O[C@@H]1O[C@H](CO)[C@@H](O)[C@H](O)[C@H]1O,Potency,[1],inactive
same,Potency,[2],inactive
COC12CC3C(C(C)C1=CC(=O)O2)C(O)C(OC(C)=O)C1C(C)(C)C(OC(C)=O)CCC31C (configuration not stated),Potency,[1],inactive
same,Potency,[2],inactive
CC(=O)OC[C@]12[C@H](OC(C)=O)C(=O)[C@@H]3[C@@H](OC(C)=O)[C@@]14O[C@@]3(C)COC(=O)c1cccnc1[C@@H](C)[C@H](C)C(=O)O[C@@H]([C@H](OC(C)=O)[C@@H]2OC(C)=O)[C@]4(C)O,Potency,[1],inactive
same,Potency,[2],inactive
CC1=C2CC3OC3(C)CCC3OC3(C)CC2OC1=O (configuration not stated),Potency,[1],inactive
same,Potency,[2],inactive
COCCN(C)Cc1ccc2nc3sc(C(=O)N(C)C4CCCCC4)cn3c2c1,Potency,[1],inactive
same,Potency,[2],inactive
CC(=O)Oc1cc2c(s1)CCN([C@H](C(=O)C1CC1)c1ccccc1F)C2,Potency,[1],inactive
same,Potency,[2],inactive
CCC(=O)NS(=O)(=O)c1ccc(-c2c(-c3ccccc3)noc2C)cc1,Potency,[1],inactive
same,Potency,[2],inactive
CCOC(=O)[C@H]1O[C@@H]1C(=O)N[C@@H](CC(C)C)C(=O)NCCC(C)C,Potency,[1],inactive
same,Potency,[2],inactive
OC[C@H]1O[C@@H](OC(CCCCc2ccc(O)cc2)CCc2ccc(O)cc2)[C@H](O[C@@H]2OC[C@](O)(CO)[C@H]2O)[C@@H](O)[C@@H]1O (some centres not stated),Potency,[1],inactive
same,Potency,[2],inactive
C/C(=C\CO)CC/C=C(\C)C(=O)O[C@H]1[C@H](OC2OC=C(C(=O)O)C3CCC(C)(O)C23)O[C@H](CO)[C@@H](O)[C@@H]1O (some centres not stated),Potency,[1],inactive
same,Potency,[2],inactive
OC[C@H]1O[C@@H](Oc2ccc3c(c2)OC[C@H]2c4cc5c(cc4O[C@@H]32)OCO5)[C@H](O)[C@@H](O)[C@@H]1O,Potency,[1],inactive
same,Potency,[2],inactive
CC1(C)C(=O)C(C)(C)c2cc(C(=O)Nc3ccc(C(=O)O)cc3)ccc21,Potency,[1],inactive
same,Potency,[2],inactive
CCc1c(CC(N)=O)c2cc(OCCCP(=O)(O)O)ccc2n1Cc1ccccc1,Potency,[1],inactive
same,Potency,[2],inactive
CC1(C)CCCC2(C)C(CO)C3CCC2C31 (configuration not stated),Potency,[1],inactive
same,Potency,[2],inactive
CO[C@@]12CC3[C@@H]([C@@H](O)[C@@H](OC(C)=O)C4[C@](C)(COC(C)=O)CCC[C@]34C)[C@@H](C)C1=CC(=O)O2 (some centres not stated),Potency,[1],inactive
same,Potency,[2],inactive
C[C@@H]1CC[C@H]2C(C)(C)[C@H](O)[C@H](O)C[C@]2(C)[C@@]12Cc1c(O)cc3c(c1O2)CNC3=O,Potency,[1],inactive
same,Potency,[2],inactive
COc1cc(C2Oc3c(O)cc(CCCO)cc3C2CO)ccc1O[C@H]1O[C@H](C)[C@@H](O)[C@H](O)[C@@H]1O (some centres not stated),Potency,[1],inactive
same,Potency,[2],inactive
CCC(C)/C=C(C)/C=C/C1=CC2=C(Cl)C(=O)C(C)(OC(C)=O)C(=O)C2=CN1C1CCCCN(C(CCC(N)=O)C(=O)O)C1=O (configuration not stated),Potency,[1],inactive
same,Potency,[2],inactive
CC(=O)OCCC(C)CCC1C(C)(O)CCC2C(C)(C)CCCC21C (configuration not stated),Potency,[1],inactive
same,Potency,[2],inactive
COc1cc(C(C)=O)ccc1O[C@@H]1O[C@H](CO[C@@H]2O[C@@H](C)[C@H](O)[C@@H](O)[C@H]2O)[C@@H](O)[C@H](O)[C@H]1O,Potency,[1],inactive
same,Potency,[2],inactive
COC1CC(OC2CCC3(C)C(=CCC4C3CCC3(C)C(C(C)O)CCC43O)C2)OC(C)C1OC1OC(C)C(OC2OC(COC3OC(COC4OC(CO)C(O)C(O)C4O)C(O)C(O)C3O)C(O)C(O)C2O)C(OC)C1O (configuration not stated),outcome,[1],inactive [at 9.29 µM]
same,"activity change, negative = cytotoxicity",[2],4.62% [at 9.29 µM]
COC(=O)C1(Cc2ccc(O)cc2)OC(=O)C(OC)=C1c1ccc(O)cc1 (configuration not stated),Potency,[1],inactive
same,Potency,[2],inactive
CCC(=O)N[C@@H]1Cc2ccccc2[C@H](c2ccccc2)C1,Potency,[1],inactive
same,Potency,[2],inactive
CC(=O)OC(CSC1CCC(=O)OC(C)CCC(=O)C1)C(=O)O (configuration not stated),Potency,[1],inactive
same,Potency,[2],inactive
Cc1onc(-c2ccccc2)c1C(=O)N[C@@H]1C(=O)N2[C@@H]1SC(C)(C)[C@@H]2C(=O)O,Potency,[1],inactive
same,Potency,[2],inactive
C[C@H]1CN(C[C@H](Cc2ccccc2)C(=O)NCC(=O)O)CC[C@@]1(C)c1cccc(O)c1,Potency,[1],inactive
same,Potency,[2],inactive
C[C@@H]1O[C@@H](O[C@H]2[C@H](OC(C#N)c3ccc(O)cc3)O[C@H](CO)[C@@H](O)[C@@H]2O)[C@H](O)[C@H](O)[C@H]1O (some centres not stated),Potency,[1],inactive
same,Potency,[2],inactive
CC(=O)NC(CCC(=O)O)C(=O)NCCc1ccc(O)cc1 (configuration not stated),Potency,[1],inactive
same,Potency,[2],inactive
C=CC1(C)CC(O)C2(CCC3C(C)(C(=O)O)CCCC3(C)C2=O)C1 (configuration not stated),Potency,[1],inactive
same,Potency,[2],inactive
CC1(CO)CC[C@]2(C(=O)O[C@@H]3O[C@H](CO)[C@@H](O)[C@H](O)[C@H]3O)CC[C@]3(C)C(=CCC4[C@@]5(C)C[C@H](O)[C@H](O[C@@H]6OC[C@@H](O)[C@H](O)[C@H]6O)[C@@](C)(CO)C5CC[C@]43C)C2C1 (some centres not stated),outcome,[1],inactive [at 9.29 µM]
same,outcome,[2],inactive [at 9.29 µM]
C=C1CCC2C(C)(COC3OC(COC(=O)CC(=O)O)C(O)C(O)C3O)CCCC2(C)C1CCC1=CCOC1=O (configuration not stated),Potency,[1],inactive
same,Potency,[2],inactive
COc1ncc(-c2ccc3c(Nc4cc(Oc5cc(F)cc(F)c5)cc(C(=O)O)c4)c(S(=O)(=O)NC4CC4)cnc3c2)c(OC)n1,Potency,[1],inactive
same,Potency,[2],inactive
O=C(NC[C@H](O)CN1CCc2ccccc2C1)c1cc(NC2COC2)ncn1,Potency,[1],inactive
same,Potency,[2],inactive
OC1COC(OCC2OC(OCCc3ccccc3)C(O)C(O)C2O)C(O)C1O (configuration not stated),Potency,[1],inactive
same,Potency,[2],inactive
CC1(C)NC2N(C1=O)c1ccccc1C2(O)CC(C(=O)O)n1cnc2ccccc2c1=O (configuration not stated),Potency,[1],inactive
same,Potency,[2],inactive
CC1CCC2C(C(=O)O)=CC3C(O)C(C)(C)CC123 (configuration not stated),Potency,[1],inactive
same,Potency,[2],inactive
CC12CCC3c4ccc(O)cc4CCC3C1CCC2OC1OC(C(=O)O)C(O)C(O)C1O (configuration not stated),Potency,[1],inactive
same,Potency,[2],inactive
O=C(NCc1ccc(OC(F)(F)F)cc1)C1c2ccccc2C(=O)N1C1CCOCC1 (configuration not stated),Potency,[1],inactive
same,Potency,[2],inactive
CCCC(N[C@@H](C)C(=O)N1[C@H](C(=O)O)C[C@@H]2CCCC[C@@H]21)C(=O)OCC (some centres not stated),Potency,[1],inactive
same,Potency,[2],inactive
C=C[C@H]1[C@H](O[C@@H]2O[C@H](CO[C@@H]3OC[C@](O)(CO)[C@H]3O)[C@@H](O)[C@H](O)[C@H]2O)OC=C2C(=O)OCC[C@H]21,Potency,[1],inactive
same,Potency,[2],inactive
Clc1ccc2c(c1)C1=NCCN1c1c(-c3noc(C4CC4)n3)ncn1-2,Potency,[1],inactive
same,Potency,[2],inactive
CC(C)(O)C1CC=C(C(=O)OCC2OC(Oc3c(O)cc(C(=O)O)cc3O)C(O)C(O)C2O)CC1 (configuration not stated),Potency,[1],inactive
same,Potency,[2],inactive
O=C(C1CC1)N1CC[C@@H](Cc2n[nH]c(=O)n2-c2ccc(-c3ccc4occc4c3)cc2)C1,Potency,[1],inactive
same,Potency,[2],inactive
COc1ccc(C(O[C@@H]2O[C@H](CO)[C@@H](O)[C@H](O)[C@H]2O)C(CO)Oc2ccc(/C=C/CO)cc2OC)cc1O (some centres not stated),Potency,[1],inactive
same,Potency,[2],inactive
Nc1nc(CC(=O)Nc2ccc(CCNCC(O)c3ccccc3)cc2)cs1 (configuration not stated),Potency,[1],inactive
same,Potency,[2],inactive
CCCCCCc1cccc(NC(=O)[C@H](N)CCP(=O)(O)O)c1,outcome,[1],inactive [at 9.29 µM]
same,outcome,[2],inactive [at 9.29 µM]
CC1(C)CC[C@]2(C(=O)O)CC[C@]3(C)C(=CCC4[C@@]5(C)C[C@H](O)[C@H](O[C@@H]6OC[C@H](O)[C@H](O)[C@H]6O)[C@@](C)(CO)C5CC[C@]43C)[C@@H]2C1 (some centres not stated),Potency,[1],inactive
same,Potency,[2],inactive
O=C(CCO[C@@H]1O[C@H](CO)[C@@H](O)[C@H](O)[C@H]1O)c1ccc(O)cc1,Potency,[1],inactive
same,Potency,[2],inactive
O=C1N(CC2CCCCN2)CCN1c1ccccc1 (configuration not stated),Potency,[1],inactive
same,Potency,[2],inactive
CC1=C(CC(=O)O)c2cc(F)ccc2C1=Cc1ccc(S(C)(=O)=O)cc1,Potency,[1],inactive
same,Potency,[2],inactive
C=C1C(O[C@@H]2O[C@H](CO)[C@@H](O)[C@H](O)[C@@H]2O)CC2C(C)(C)C(O)CCC2(C)C1CC/C(C)=C\CO (some centres not stated),Potency,[1],inactive
same,Potency,[2],inactive
CC(C)C1=CC2=CCC3[C@](C)(CCC[C@@]3(C)C(=O)O)C2CC1O (some centres not stated),Potency,[1],inactive
same,Potency,[2],inactive
COC(=O)[C@H](OC(C)=O)[C@H]1C(C)(C)C(=O)[C@H]2CC3=C4CC(=O)O[C@@H](c5ccoc5)[C@]4(C)CCC3[C@@]1(C)C2=O (some centres not stated),Potency,[1],inactive
same,Potency,[2],inactive
CC(c1c[nH]c2ccccc12)C(O)C(=O)O (configuration not stated),Potency,[1],inactive
same,Potency,[2],inactive
O=C1Nc2ccc(O)cc2O[C@H]1O[C@@H]1O[C@H](CO)[C@@H](O)[C@H](O)[C@H]1O,Potency,[1],inactive
same,Potency,[2],inactive
COC(=O)C1=CO[C@@H](O[C@@H]2O[C@H](CO)[C@@H](O)[C@H](O)[C@H]2O)[C@@H]2[C@@H](C)[C@@H](O)C[C@H]12,Potency,[1],inactive
same,Potency,[2],inactive
CCC(CCO[C@@H]1O[C@H](CO[C@H]2OC[C@](O)(CO)[C@H]2O)[C@@H](O)[C@H](O)[C@H]1O)C(C)(C)O (some centres not stated),Potency,[1],inactive
same,Potency,[2],inactive
